This excerpt belongs to a sample that is enriched for hits.
Dicer processing = inhibitors of human Dicer processing of pre-microRNA; Q9UPY3; cat-ELCCA pre-miR-21 Dicer processing, chemiluminescence; hits give high values; hit rate 6% among 47,000; z-score at 25 µM; in the data active means z-score above about 3, passing the limit was not always enough;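 further: higher signal means more uncleaved substrate so more Dicer inhibition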
Hits are given with their value.

`N#CC1=C(N)OC2=C(C(=O)CCC2)C12C(=O)Nc1ccccc12` (stereo unspecified) gave Dicer processing inactive.
For CSC1=NN(C)c2cnn(C)c(=O)c2S1 the results were Dicer processing inactive.
`COC(=O)c1c(C)[nH]c(C)c1/C=C(\C#N)C(=O)c1ccc(Cl)cc1` gave Dicer processing inactive.
COc1ccc(NC(=O)c2cnn3c2NC(c2ccco2)CC3C(F)(F)F)cc1OC (stereo unspecified) was read as Dicer processing 4.56.
`O=C(Oc1ccc(-c2cnc3ccccc3n2)cc1)c1ccccc1` gave Dicer processing inactive.
Screening Cc1ccc(C2C3=C(CC(C)(C)CC3=O)NC3=C2C(=O)CC(C)(C)C3)cc1 returned Dicer processing 4.6.
Screening CCOC(=O)C1=C(C)NC2=C(C(=O)CC(c3ccccc3)C2)C1c1ccc(O)c(OCC)c1 (stereo unspecified) returned Dicer processing inactive.
`C=C(c1ccccc1)c1ccc(OC)cc1` gave Dicer processing inactive.
Screening CC(=O)c1sc(-c2cccs2)cc1N returned Dicer processing inactive.
Screening O=C1CC(c2ccccc2Cl)Cc2c1cnn2-c1nc2ccccc2[nH]1 (stereo unspecified) returned Dicer processing inactive.
COc1cc(/C=N/Nc2nc3c(c(=O)n(Cc4ccccc4)c(=O)n3C)n2C)ccc1O was read as Dicer processing inactive.
For CCOC(=O)CSc1nc(C)nc2c1oc1ccccc12 the results were Dicer processing inactive.
Screening COc1ccc(C(=O)N2CCSC2=S)cc1 returned Dicer processing inactive.
Cc1c(Cc2ccccc2)c(-n2ccnc2C)n2c(nc3ccccc32)c1C#N was read as Dicer processing inactive.
Screening CC(C)CNC(=S)NC(=O)c1csc([N+](=O)[O-])c1 returned Dicer processing inactive.
Nc1n[nH]c(-c2ccccc2)c1-c1ccccc1 was read as Dicer processing 3.5.
`O=C(CCc1ccccc1)NN1CC(=O)N(c2cc(Cl)cc(Cl)c2)CC1=O` gave Dicer processing inactive.
CC1CCN(C(=O)CCSc2nc(-c3ccco3)cc(C(F)(F)F)n2)CC1 was read as Dicer processing inactive.
Screening NNC(=O)c1cc(C(F)(F)F)cc(C(F)(F)F)c1 returned Dicer processing inactive.
`CC1CCN(c2nc3ccccc3nc2SCC(=O)NC2CC2)CC1` gave Dicer processing 3.08.
Cc1cc(C)nc(-n2ncc3c2CCCC3=O)n1 was read as Dicer processing inactive.
CCOc1cc(C2Nc3ccc4ccccc4c3C3=C2C(=O)CCC3)ccc1O (stereo unspecified) was read as Dicer processing inactive.
For O=[N+]([O-])c1ccc(-c2ncc3ccccn23)cc1 the results were Dicer processing inactive.
For COc1ccc(C2SCCN2S(=O)(=O)c2ccc(F)cc2)cc1 (stereo unspecified) the results were Dicer processing inactive.
For CC1Oc2ccc(C(=O)c3ccccc3C(=O)O)cc2N(C)C1=O (stereo unspecified) the results were Dicer processing inactive.
`Cc1ccc(C(=O)N2CCN(C(=O)CSc3nnc(N)s3)C2)cc1` gave Dicer processing inactive.
Screening COC(=O)c1sc(Br)c(Br)c1O returned Dicer processing inactive.
Cn1c(SCC(=O)c2ccc(Cl)cc2)nnc1C(F)(F)F was read as Dicer processing inactive.
`COC(=O)c1sc(N2C(=O)c3oc4ccccc4c(=O)c3C2c2ccc(C)cc2)nc1C` (stereo unspecified) gave Dicer processing inactive.
For Cc1nc(Nc2ncc3c(n2)CC(c2ccc(F)cc2)CC3=O)nc2ccccc12 (stereo unspecified) the results were Dicer processing inactive.
Screening O=C1CSc2nc(-c3ccccc3)c(-c3ccccc3)n21 returned Dicer processing inactive.
`COc1ccc(NC(=S)NC(C)(C)C)cc1OC` gave Dicer processing inactive.
For CCc1ccc(CNc2nc3ccccc3n2C)cc1 the results were Dicer processing 3.4.
Screening CCOc1ccc(S(=O)(=O)N2CCSC2c2ccc(OC)c(OC)c2)cc1 (stereo unspecified) returned Dicer processing 3.3.
For CC1=C(C(=O)OC(C)C)C(c2ccncc2)C2=C(CC(c3ccccc3)CC2=O)N1 (stereo unspecified) the results were Dicer processing inactive.
`CC1(C)CC(=O)C2=C(C1)NC1=C(C(=O)CC(C)(C)C1)C2c1ccccc1` gave Dicer processing inactive.
CC(C)c1ccc(C2C(C(=O)c3cccs3)=C(O)C(=O)N2CCN(C)C)cc1 (stereo unspecified) was read as Dicer processing 4.7.
Screening CC1CN(c2nc3ccccc3nc2SCC(=O)N2CCN(C3CCCCC3)CC2)CC(C)O1 (stereo unspecified) returned Dicer processing inactive.
CCOC(=O)Cc1cc(C)[nH]c1C(=O)OCC was read as Dicer processing inactive.
For CC(=O)N(c1ccccc1)C(C)C1CC1 (stereo unspecified) the results were Dicer processing inactive.
Screening Fc1ccc(C2C3CCc4ccccc4C3=NN2C(=S)Nc2ccc(Cl)cc2)cc1 (stereo unspecified) returned Dicer processing inactive.
For CC(C)=N/N=C1/N=C(c2ccc(Cl)cc2)CS1 the results were Dicer processing 5.2.
Screening CC1(C)CC(=O)C=C(SCc2cccc(Cl)c2)S1 returned Dicer processing 4.5.
`Cc1nn2c(=O)c(NC(=O)c3ccc(Cl)cc3)cnc2s1` gave Dicer processing inactive.
CCOC(=O)/C(=C(/C)Nc1ccc(F)cc1)C1CC(=O)N(c2ccccc2)C1=O (stereo unspecified) was read as Dicer processing inactive.
CC(C)c1ccc(N2C(=O)/C(=C/N(C)C)SC2=S)cc1 was read as Dicer processing inactive.
`Cc1ccc(C(=O)N2CCN(CC(=O)Nc3cc(-c4ccccc4)sc3C(N)=O)CC2)cc1` gave Dicer processing inactive.
Screening CC(=O)Nc1c(-c2ccccc2)oc2ccccc2c1=O returned Dicer processing 3.3.
For CN=C(C)/C(C(=O)OC)=C(/O)c1ccc(Cl)cc1 the results were Dicer processing inactive.
`Cc1ccc(CN(C)CCc2ccccn2)cc1` gave Dicer processing inactive.
For COC(=O)CSc1nc(-c2ccccc2)cc(-c2ccc(OC)cc2)c1C#N the results were Dicer processing inactive.
`Cc1cccc2nc(CSc3nncn3-c3ccccc3)cn12` gave Dicer processing inactive.
`O=C(c1cc2ccccc2s1)N1CCOCC1` gave Dicer processing 3.2.
O=C(N=S1CCN(S(=O)(=O)c2ccc(Cl)cc2)CC1)Nc1ccc(Cl)cc1 was read as Dicer processing inactive.
`CCOC(=O)C1=NN(c2ccccc2)C2(C(=O)c3ccccc3C2=O)C1c1ccc(C)cc1` (stereo unspecified) gave Dicer processing inactive.
`COCCNC(=O)c1cc2n(n1)C(C(F)(F)F)CC(c1ccco1)N2` (stereo unspecified) gave Dicer processing inactive.
For OCC#CCSc1ncnn1-c1ccccc1 the results were Dicer processing inactive.
Screening COC(=O)c1cnc(Sc2ccc(Cl)cc2)c([N+](=O)[O-])c1 returned Dicer processing inactive.
For O=C1CC(c2ccccc2)CC2=C1C(c1cccs1)Nc1ccccc1N2 (stereo unspecified) the results were Dicer processing inactive.
Screening O=c1[nH][nH]c(=O)n1CCCc1cc2cccc3ccc4cccc1c4c32 returned Dicer processing 3.66.
